According to PubChem BioAssay AID1942 (Johns Hopkins Ion Channel Center, 2009):
Out of some 2,400 compounds screened, about 580 (24%) were called active.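 The calls were made as follows: active = activity change at or above the mean plus 3 SD of buffer wells without dofetilide, per plate; inactive = the rest.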 Not all results are given here.

The compounds below were run against Potassium voltage-gated channel subfamily KQT member 2 (Rattus norvegicus) (UniProt O88943) (assay: rat KCNQ2 channel activation by compounds alone, confirmation, counter-screen for hERG block protector project, cell-based, CHO, FluxOR thallium flux (AID 1942;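 also: normalized value minus buffer-control mean plus three SD of buffer wells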)). Conditions: CHO-KCNQ2 cells, FluxOR thallium flux fluorescence; at 10 µM; active compounds read high.
Chain of Potassium voltage-gated channel subfamily KQT member 2 (Rattus norvegicus) (O88943 whole entry, looked up): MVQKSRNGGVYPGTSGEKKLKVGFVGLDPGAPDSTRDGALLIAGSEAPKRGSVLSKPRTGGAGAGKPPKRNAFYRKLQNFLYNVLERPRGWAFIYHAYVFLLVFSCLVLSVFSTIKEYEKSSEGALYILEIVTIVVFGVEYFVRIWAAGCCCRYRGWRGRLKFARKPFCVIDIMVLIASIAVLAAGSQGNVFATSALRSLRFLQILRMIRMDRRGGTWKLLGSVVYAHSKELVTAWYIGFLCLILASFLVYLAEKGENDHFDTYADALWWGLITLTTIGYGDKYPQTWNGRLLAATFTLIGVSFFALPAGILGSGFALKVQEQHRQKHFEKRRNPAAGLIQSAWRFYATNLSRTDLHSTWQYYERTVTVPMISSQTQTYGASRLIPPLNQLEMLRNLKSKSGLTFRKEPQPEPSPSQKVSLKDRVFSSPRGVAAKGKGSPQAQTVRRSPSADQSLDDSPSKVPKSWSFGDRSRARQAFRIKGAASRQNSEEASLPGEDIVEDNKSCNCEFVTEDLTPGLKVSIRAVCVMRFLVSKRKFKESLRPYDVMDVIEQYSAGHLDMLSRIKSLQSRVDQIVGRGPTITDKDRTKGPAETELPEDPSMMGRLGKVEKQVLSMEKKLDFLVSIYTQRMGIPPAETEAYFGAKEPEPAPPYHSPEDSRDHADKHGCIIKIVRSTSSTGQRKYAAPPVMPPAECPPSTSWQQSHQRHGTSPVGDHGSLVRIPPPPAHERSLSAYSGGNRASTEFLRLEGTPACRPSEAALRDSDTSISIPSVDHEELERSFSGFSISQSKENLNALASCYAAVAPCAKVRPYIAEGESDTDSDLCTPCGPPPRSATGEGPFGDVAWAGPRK

Compound | activity change, less the hit threshold
CC(=O)Nc1ccc(S(=O)(=O)N2CCC(C(=O)O)CC2)cc1 | -26.7% (inactive)
O=C(NC(=S)Nc1ccc(N2CCCCC2)cc1)c1cccs1 | -9.5% (inactive)
CC(C)OC(=O)C1CC(C)(O)C(=O)C(C(=O)OC(C)C)C1c1ccc([N+](=O)[O-])cc1 (stereo unspecified) | -20.5% (inactive)
Cc1ccccc1CC(=O)NC1CCN(Cc2ccccc2)CC1 | -25.3% (inactive)
CCOc1ccc(C(C)NC(=S)NC2CCCCC2)cc1 (stereo unspecified) | 9.5% (active)
Cc1ccc(C(C)C)cc1S(=O)(=O)NC1CC(C)(C)NC(C)(C)C1 | -26% (inactive)
COC(=O)c1c(NS(=O)(=O)c2ccc3ccccc3c2)sc2c1CCCC2 | -15.5% (inactive)
COC(=O)c1sccc1NC(=S)N1CCN(C)CC1 | -22.7% (inactive)
S=c1nn[nH]n1C12CC3CC(CC(C3)C1)C2 | 21.6% (active)
COc1ccccc1NC(=S)N1CCCc2ccccc21 | -23.2% (inactive)
CCOc1ccc(CCNC(=O)Nc2ccccc2C)cc1OCC | -14.3% (inactive)
Brc1ccc(C2=CC(c3ccco3)n3nnnc3N2)cc1 (stereo unspecified) | -16.3% (inactive)
Oc1c(N=NC(=S)Nc2ccccc2F)c2ccccc2n1Cc1ccc(Cl)cc1 | -13.5% (inactive)
O=C(NC(=S)Nc1cccc(Cl)c1N1CCCCC1)c1ccco1 | -12.3% (inactive)
O=C(CCc1ccccc1)NC(=S)Nc1cc(C(F)(F)F)ccc1N1CCOCC1 | -30.4% (inactive)
COc1ccc(/C=C/C(=O)NC(=S)NNC(=O)c2cccs2)cc1 | -21.3% (inactive)
CC(=O)N1C(=O)/C(=C2\SC(=S)N(NC(=O)c3ccc(O)cc3)C2=O)c2ccccc21 | -12.5% (inactive)
Cc1ccc2[nH]c(=O)c(C(c3nnnn3C3CCCC3)N3CCCc4ccccc43)cc2c1 (stereo unspecified) | 13.3% (active)
Cc1nnc2c(SC(C)C)nc3ccccc3n12 | -19.3% (inactive)
CCOCCCNC(=O)C(NC(=O)Cc1cccs1)c1ccc(C)cc1 (stereo unspecified) | -21.4% (inactive)
COCCOC(=O)C1=C(C)Nc2ncnn2C1c1ccc(F)cc1 (stereo unspecified) | -22% (inactive)
Cc1ccc(-c2nc3ccccc3c(=O)n2O)cc1 | 6.3% (active)
CC(=O)N1c2ccc(N=Cc3cc(Br)cc(Br)c3O)cc2CC1C (stereo unspecified) | 0.4% (active)
CCCCn1nnc(NC(=O)Cc2ccc(Cl)cc2)n1 | -11.7% (inactive)
CC(=O)C1=C(O)C(=O)N(c2cccnc2)C1c1ccc(Cl)cc1 (stereo unspecified) | -25.8% (inactive)
S=C(N/N=C/c1cccc2ccccc12)Nc1cccc(Cl)c1 | -17.2% (inactive)

Compound | activity change, less the hit threshold
COc1cccc(C(=O)NNC(=O)C(=O)Nc2ccc(OC)cc2OC)c1 | 29.6% (active)
COc1ccccc1C(=O)Nc1ccnn1C1CCN(C(=O)c2ccoc2C)CC1 | -12.1% (inactive)
CCCSC(=S)c1c(C)[nH]n(-c2ccccc2)c1=O | 49.7% (active)
CCOC(=O)c1ccc(Oc2cc(C)nc(SC)n2)cc1 | 11.9% (active)
CCNC(=S)Nc1scc(-c2ccccc2)c1C(=O)OCC | 10.6% (active)
CCCNc1c(NS(=O)(=O)c2cccc(C#N)c2)c(=O)oc2ccccc12 | -15.8% (inactive)
CC(C)(C)c1ccc(/C=N/NC(=S)Nc2cccnc2)cc1 | -14% (inactive)
Cc1cccc(/C=C2/S/C(=N/N=C3\CC4CCC3(C)C4(C)C)NC2=O)c1 (stereo unspecified) | -10.5% (inactive)
COC(=O)c1c(NC(=O)C(C)(C)C)csc1C | -9.2% (inactive)
Cc1ccccc1NC(=O)CSc1ccsc1[N+](=O)[O-] | -24.3% (inactive)
COc1cc(C(=O)NCCNc2nc3cc(C)ccc3cc2C#N)cc(OC)c1OC | -18.4% (inactive)
COc1cccc(OC)c1C(=O)NC(=S)N1CCN(c2ccc(C(F)(F)F)cc2[N+](=O)[O-])CC1 | -33.8% (inactive)
CCC(=O)N1c2ccc(C)cc2C2=NNC(=S)NC21O (stereo unspecified) | -16.9% (inactive)
Cc1cc(C=O)c2c(c1)C=CC1(Oc3ccccc3C(=O)N1C)O2 (stereo unspecified) | -0.3% (inactive)
CCOc1ccc(OCC(=O)OCC(=O)N2CCN(C(=O)c3ccco3)CC2)cc1 | -10.5% (inactive)
Nc1cc(=O)[nH]c(SCC(=O)N2CCCCC2)n1 | -21.9% (inactive)
Cc1nn(CCC(=O)NNC(=S)Nc2ccc(F)cc2)c(C)c1[N+](=O)[O-] | -18.9% (inactive)
Brc1ccc(-c2csc(N3CCCCCC3)n2)cc1 | -13.8% (inactive)
COc1ccc(NC(=O)CSCC(=O)Oc2c(OC)cccc2OC)cc1 | -22.1% (inactive)
Oc1ccc(Cl)cc1C1=NNC(c2cccs2)C1 (stereo unspecified) | 9.1% (active)
O=C1CC(c2ccccc2)c2cccc(F)c21 (stereo unspecified) | -11.3% (inactive)
CN(C(=O)c1cnccn1)c1nnc(-c2cnccn2)s1 | -25.3% (inactive)
O=C(O)CCCCCNc1nc(=S)[nH]c2ccccc12 | -0.8% (inactive)
Cc1ccc2nc(NC(=S)NC(=O)c3cccs3)sc2c1 | 5.5% (active)
Cc1nnc(SCc2cc(=O)oc3cc(O)ccc23)n1Cc1ccccc1 | -14.7% (inactive)
